# From PubChem BioAssay (EPA / NIEHS)
# Activity calls are given as the source filed them. Rule for the calls: active = hit-call score of the fitted dose curve at least 0.9, where 1 is the maximum; inactive = score below 0.9.
# Target: Transcription factor Sp1 (Homo sapiens) (UniProt P08047)
# Assay: ATG_Sp1_CIS: Attagene CIS-FACTORIAL HepG2 Assay for human Specificity Protein 1 (Sp1) (AID 2282961)
# Details: HepG2 Sp1 cis-reporter transcription, actives raise or lower the signal
# Method in brief: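 Transient MRTU-transfected HepG2, 24 h compound exposure. Total RNA → oligo(dT) RT → PCR of reporter → 6-FAM primer extension → HpaI digest → CE. Endpoint fitted both directions vs DMSO.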
# Chain of Transcription factor Sp1 (Homo sapiens) (P08047 whole entry, looked up): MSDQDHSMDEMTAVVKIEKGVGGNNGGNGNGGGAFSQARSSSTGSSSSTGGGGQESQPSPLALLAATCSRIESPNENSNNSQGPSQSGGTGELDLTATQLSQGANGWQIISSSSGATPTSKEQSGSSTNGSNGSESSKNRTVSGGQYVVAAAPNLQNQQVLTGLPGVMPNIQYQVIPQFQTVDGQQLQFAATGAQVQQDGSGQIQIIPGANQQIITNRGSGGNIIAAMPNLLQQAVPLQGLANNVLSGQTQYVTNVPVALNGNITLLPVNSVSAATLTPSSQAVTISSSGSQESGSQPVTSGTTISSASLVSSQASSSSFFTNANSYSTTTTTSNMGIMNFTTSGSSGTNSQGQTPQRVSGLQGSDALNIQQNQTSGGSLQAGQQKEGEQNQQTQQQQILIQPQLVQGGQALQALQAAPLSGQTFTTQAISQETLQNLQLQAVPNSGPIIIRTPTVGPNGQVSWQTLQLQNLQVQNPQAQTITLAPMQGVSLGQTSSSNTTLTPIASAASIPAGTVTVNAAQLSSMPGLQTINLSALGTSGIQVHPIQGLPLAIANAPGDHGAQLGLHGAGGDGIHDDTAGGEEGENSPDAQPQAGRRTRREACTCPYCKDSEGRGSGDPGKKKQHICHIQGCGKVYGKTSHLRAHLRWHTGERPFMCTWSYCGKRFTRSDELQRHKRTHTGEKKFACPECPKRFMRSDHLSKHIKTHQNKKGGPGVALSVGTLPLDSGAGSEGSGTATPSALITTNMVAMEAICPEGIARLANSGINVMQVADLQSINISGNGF
Compound,outcome,AC50
COC(=O)NS(=O)(=O)c1ccc(N)cc1,inactive,–
CC(C)(C)C(=O)C(Oc1ccc(Cl)cc1)n1cncn1 (stereo unspecified),inactive,–
Cc1c(COC(=O)[C@@H]2[C@H](/C=C(\Cl)C(F)(F)F)C2(C)C)cccc1-c1ccccc1,inactive,–
CCOC(=O)C(C)OC(=O)c1cc(Oc2ccc(C(F)(F)F)cc2Cl)ccc1[N+](=O)[O-] (stereo unspecified),inactive,–
CCN(CC)c1nc(C)cc(OP(=S)(OC)OC)n1,inactive,–
COCC(=O)N(c1c(C)cccc1C)C(C)C(=O)OC (stereo unspecified),inactive,–
CCCCC(C#N)(Cn1cncn1)c1ccc(Cl)cc1 (stereo unspecified),inactive,–
Nc1cnn(-c2ccccc2)c(=O)c1Cl,inactive,–
CC(C)C1(C)N=C(c2ncccc2C(=O)O)NC1=O (stereo unspecified),inactive,–
N#Cc1c(Cl)cccc1Cl,inactive,–
CCNC(=O)NC(=O)C(C#N)=NOC,inactive,–
Cc1cc(C)nc(Nc2ccccc2)n1,inactive,–
CC(C)=CC1C(C(=O)OCc2coc(Cc3ccccc3)c2)C1(C)C (stereo unspecified),inactive,–
COCc1cnc(C2=NC(C)(C(C)C)C(=O)N2)c(C(=O)O)c1 (stereo unspecified),inactive,–
CCOc1nc(F)cc2nc(S(=O)(=O)Nc3c(Cl)cccc3Cl)nn12,inactive,–
CCN(CC)C(=O)C(C)Oc1cccc2ccccc12 (stereo unspecified),inactive,–
CS(=O)(=O)c1cc(C(F)(F)F)ccc1C(=O)c1cnoc1C1CC1,inactive,–
CNC(=O)N(C)c1nnc(C(C)(C)C)s1,inactive,–

Compound,outcome,AC50
COC(=O)NC(=S)Nc1ccccc1NC(=S)NC(=O)OC,inactive,–
CCOP(=O)(OCC)Oc1nc(Cl)c(Cl)cc1Cl,inactive,–
CC(C)N1C(=O)N(c2ccccc2)CSC1=NC(C)(C)C,inactive,–
COP(=S)(OC)SCn1nnc2ccccc2c1=O,–,32.5 µM (active)
O=C(Nc1ccccc1-c1ccc(Cl)cc1)c1cccnc1Cl,–,19.8 µM (active)
O=P(O)(O)CCCl,inactive,–
C=CCOC(=O)C(C)(C)OC(=O)c1cc(-n2c(=O)cc(C(F)(F)F)n(C)c2=O)ccc1Cl,inactive,–
O=c1n(Cl)c(=O)n(Cl)c(=O)n1Cl,inactive,–
Clc1nc(Cl)nc(Nc2ccccc2Cl)n1,inactive,–
CC1(C)CON(Cc2ccccc2Cl)C1=O,inactive,–
COC(=O)c1c(C(F)F)nc(C(F)(F)F)c(C2=NCCS2)c1CC(C)C,inactive,–
CO/N=C(/C1=NOCCO1)c1ccccc1Oc1ncnc(Oc2ccccc2Cl)c1F,inactive,–
CCOc1cc(C(C)(C)C)ccc1C1COC(c2c(F)cccc2F)=N1 (stereo unspecified),inactive,–
CCSC(=O)N1CCCCCC1,inactive,–
COc1cc(OC)nc(NC(=O)NS(=O)(=O)c2ncccc2OCC(F)(F)F)n1,inactive,–
CSC(=O)c1c(C(F)F)nc(C(F)(F)F)c(C(=O)SC)c1CC(C)C,inactive,–
CC(C)Oc1cccc(NC(=O)c2ccccc2C(F)(F)F)c1,inactive,–
CN=C=S,–,13.3 µM (active)
